# From the supplement of paper PMC6555819
# Tested on: RARa homodimer (NR concentration 270 nM)
# Assay: PBM binding z-score (relative to random genomic background probes); higher = stronger binding; sequences stand for … in GC…GCGATTGACAGCGTAGAATGAAGG
# Outline: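 Binding z-scores take random background probes as their reference. They come from custom Agilent 4×180K protein-binding microarrays incubated 1 h with ligand-free nuclear receptor dimers, with antibodies against each partner (one per run) detecting binding. Scanned fluorescence was regression-normalized.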
row,Sequence,PBM binding z-score
1,ATCTCTAGGTAAGACTCAGTTCACTGAAGAACGC,0.789
2,TCATATAGATAATACAGGTGAAAGTCGGCATCTA,2.03
3,AATAAAGGGTCACTAGGCCAGAGTAGGTACGAAT,1.9
4,TCGATTAGGTTACCAATGGGGCATTCAGCTTTCT,-0.505
5,ACTAGTTGGTCAGCTGACGTCACACACAATTCGG,0.251
6,AATACAGGGTCATCGTAGTCCAGAGTACGCACAG,0.827
7,CGAACGAGGGCATGAGATGATAGCAAATGCCGAT,0.183
8,ATACCAAGGAGATCGTGAGGTCGTTGATACTAAC,-0.464
9,GCTAGCAGGCCATTTCGGTCACTCAATGACGGGC,-1.42
10,ACTATTAGGTGAGACGAGGGCAACCGATAGGTTG,0.564
11,TCCTATAGGTAAATGCTAGGTGAAAGTCCGATCT,0.208
12,ATCTCTAGATAAGACTCAGTTCAGTGAAGAACGC,0.631
13,TTAGCAAGGTGAGCTGAGGTCGTTGATCCAACTC,-1.15
14,CGCCCAAGGTCATAGGAGGTCAGTGAAGACAGAT,1.63
15,GCATATAGGTAGTACAAGGTGAAAGTCCGATTGT,0.249
16,CAAACTAGGTCAAACGTCAAAGTCGAGCCAACCA,0.354
17,GCGACTGGGGCATCAGCAGGTTACCGTAACTTAA,-0.334
18,GCTGCTAGGTCAGGTTGGTCAGCTTACGGGTACG,-0.341
19,CGTCCAAGGTCAGAGAGGTCAGTGAATGCCGAGT,3.8
20,TAGCCTAGGTCAGGCGGGCCAGTATAGTGTCGGC,-0.619

row,Sequence,PBM binding z-score
1,TCTAGTTGGTCACCGAGGTCACACACGACGGGTA,1.78
2,GCTGCTAGGTCAACTGTTGGTCAGCTAAAGCTCG,-0.53
3,ACAGACAGGTGATGAAGGCAACTCAGGCTATCAT,0.0844
4,CGAACTAGGTCATCCTGGACAGTGAATACATTGA,0.627
5,TTACCAAGGTGAAGGTTGTTGATCCCTCTGTAGA,-0.403
6,GATACAGGGCCAAGGCCAGAGTACGCGTATTGAT,-0.587
7,TTACCAAGGTGCAAGGTCGTTGATGCACGCCTTG,-0.653
8,CCTAGTTGATCAAGGTCACACACGCTATAGGTAC,2.05
9,CATACTGGGCCACGAAAGGTCATTGATTCAGTGA,0.959
10,CCTAGTGGGTCAAGGTCACACACGCTATAGGTAC,2.82
11,GGAACGAGGGCATTCGTGTTGATAGCATGGCGAT,-0.471
12,TCTAGTTGGTCCCGGAGGTCACACACGACGGGTA,1.21
13,CCTAGCAGCCCAGGGTCACTCAAGCATTTCGCTT,0.00809
14,CCTACTGGGTCAAGGTCATTGATCAGTCAAAGCA,0.915
15,CAAACTAGGTTACCGGAAGGTCAAAGTCCGCATG,1.39
16,TCATGTAGATCAGCAGGTTAAGAAAGCTGGCCAA,-0.0627
17,AGAACGAGGGCAATGAGTTGATAGCGCGGGTGGC,-1.01
18,CCTTATGGGTCACTGACAGGTTATAGCATTTGGA,0.956
19,GCGACTGGGGCAAAGCAGGTCACCATAAGGTTGG,-0.0737
20,CGTCCAAGGTGAAAGGTCAGTGAAGAGATGACGG,1.47
